PubChem BioAssay
Activity calls are given as the source filed them.

Assays:
[1] = system: Plasmodium falciparum Sir2 (PF13_0152, Sir2A); test: Plasmodium falciparum Sir2A binding compounds – biochemical, small-molecule microarray, 635 nm fluorescence, primary screen (AID 1098); details: fluorescence 635 nm, higher = more signal;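 further: score merges spot fluorescence intensity with its signal-to-noise ratio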
[2] = probe aDKK1 binding to arrayed compounds – biochemical, biotinylated probe, 635/667 nm fluorescence, primary screen (AID 1099); details: small-molecule microarray, higher = more signal;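 further: score merges 667nm spot fluorescence with signal to noise across triplicate slides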
[3] = probe aCHRDL2 binding to arrayed compounds – biochemical, biotinylated probe, 635/667 nm fluorescence, primary screen (AID 1100); details: small-molecule microarray, higher = more signal
[4] = change in splice reporter luminescence, either direction, cell-based, HEK293, spliceosome inhibition project, primary screen (AID 1101); details: HEK293 splicing luciferase reporter, 24 h, higher = more signal, called active from +8 up or from −8 down;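 further: HEK293 cells carrying a splicing-competent luciferase reporter gene; test concentration not given here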
[5] = target: Fibroblast growth factor 10 (Homo sapiens) (UniProt O15520); test: compounds binding fibroblast growth factor 10 – biochemical, small-molecule microarray, 635 nm fluorescence, primary screen (AID 1102); details: FGF10 binding, fluorescence 635 nm, higher = more signal
Chain of Fibroblast growth factor 10 (Homo sapiens) (O15520 whole entry, looked up): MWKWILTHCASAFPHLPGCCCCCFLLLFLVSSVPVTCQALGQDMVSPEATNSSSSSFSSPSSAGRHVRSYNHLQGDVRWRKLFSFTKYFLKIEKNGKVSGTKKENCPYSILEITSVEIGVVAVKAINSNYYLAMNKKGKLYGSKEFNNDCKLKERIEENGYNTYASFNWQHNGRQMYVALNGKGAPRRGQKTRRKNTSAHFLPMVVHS

[6] = system: glycogen synthase kinase-3 (GSK3A per assay name; protocol says GSK3B); test: compounds binding glycogen synthase kinase-3 – biochemical, small-molecule microarray, 635 nm fluorescence, GSK3A, primary screen (AID 1103); details: fluorescence 635 nm, higher = more signal; further: the record names both GSK3A and GSK3B
[7] = target: Epidermal growth factor receptor (Homo sapiens) (UniProt P00533); test: compounds binding epidermal growth factor receptor – biochemical, small-molecule microarray, 635 nm fluorescence, primary screen (AID 1104); details: EGFR binding, higher = more signal;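 further: score merges 667 nm emission intensity with spot signal to noise over triplicate slides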
Chain of Epidermal growth factor receptor (Homo sapiens) (P00533 whole entry, looked up): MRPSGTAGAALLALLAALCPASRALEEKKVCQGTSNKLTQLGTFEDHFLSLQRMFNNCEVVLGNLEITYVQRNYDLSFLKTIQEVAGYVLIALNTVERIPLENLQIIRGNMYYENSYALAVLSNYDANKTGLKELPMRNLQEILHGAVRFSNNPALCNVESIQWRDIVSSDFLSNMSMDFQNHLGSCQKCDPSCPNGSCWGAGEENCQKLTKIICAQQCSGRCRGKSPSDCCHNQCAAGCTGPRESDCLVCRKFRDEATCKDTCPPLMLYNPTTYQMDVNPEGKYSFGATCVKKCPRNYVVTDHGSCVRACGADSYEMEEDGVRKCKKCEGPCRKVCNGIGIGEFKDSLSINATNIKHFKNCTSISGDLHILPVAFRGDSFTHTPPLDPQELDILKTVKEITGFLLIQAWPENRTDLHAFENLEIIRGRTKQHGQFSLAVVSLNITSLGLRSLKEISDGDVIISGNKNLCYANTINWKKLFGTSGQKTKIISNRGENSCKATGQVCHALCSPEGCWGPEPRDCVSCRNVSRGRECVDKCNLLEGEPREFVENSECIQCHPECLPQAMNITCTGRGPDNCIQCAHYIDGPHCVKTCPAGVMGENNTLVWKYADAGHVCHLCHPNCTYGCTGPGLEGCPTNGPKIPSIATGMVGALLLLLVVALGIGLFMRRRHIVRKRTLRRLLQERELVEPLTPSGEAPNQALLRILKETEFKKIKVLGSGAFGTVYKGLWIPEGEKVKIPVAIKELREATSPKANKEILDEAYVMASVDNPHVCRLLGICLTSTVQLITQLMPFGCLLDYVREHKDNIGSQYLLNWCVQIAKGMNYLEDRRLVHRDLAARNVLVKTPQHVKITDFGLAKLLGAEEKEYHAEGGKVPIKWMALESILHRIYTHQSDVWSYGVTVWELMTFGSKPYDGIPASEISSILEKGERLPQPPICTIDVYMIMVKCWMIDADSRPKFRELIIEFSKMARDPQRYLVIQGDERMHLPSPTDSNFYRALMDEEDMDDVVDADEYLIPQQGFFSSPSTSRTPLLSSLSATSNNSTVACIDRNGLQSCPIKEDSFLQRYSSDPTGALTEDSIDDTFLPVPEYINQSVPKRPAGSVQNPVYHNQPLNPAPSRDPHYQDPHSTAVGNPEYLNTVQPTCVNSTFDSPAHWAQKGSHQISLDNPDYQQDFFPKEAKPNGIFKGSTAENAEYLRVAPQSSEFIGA

[8] = target: Follistatin-related protein 3 (Homo sapiens) (UniProt O95633); test: compounds binding follistatin-related protein 3 – biochemical, small-molecule microarray, 635 nm fluorescence, primary screen (AID 1105); details: FSTL3 binding, higher = more signal;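 further: score merges emission near 667 nm and signal to noise per printed spot across three slides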
Chain of Follistatin-related protein 3 (Homo sapiens) (O95633 whole entry, looked up): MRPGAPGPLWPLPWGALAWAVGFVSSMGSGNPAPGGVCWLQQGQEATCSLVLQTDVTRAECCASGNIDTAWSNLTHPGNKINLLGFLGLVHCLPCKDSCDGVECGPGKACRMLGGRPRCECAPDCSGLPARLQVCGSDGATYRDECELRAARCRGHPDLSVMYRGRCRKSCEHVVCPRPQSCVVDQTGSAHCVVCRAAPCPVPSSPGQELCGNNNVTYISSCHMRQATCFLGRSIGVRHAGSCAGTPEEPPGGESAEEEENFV

[9] = target: Dickkopf-related protein 1 (Homo sapiens) (UniProt O94907); test: small molecules binding DKK1 protein – biochemical, small-molecule microarray, 635 nm fluorescence scan, primary screen (AID 1106); details: higher = more signal;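 further: score merges emission near 667 nm with signal to noise over three replicate slides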
Chain of Dickkopf-related protein 1 (Homo sapiens) (O94907 whole entry, looked up): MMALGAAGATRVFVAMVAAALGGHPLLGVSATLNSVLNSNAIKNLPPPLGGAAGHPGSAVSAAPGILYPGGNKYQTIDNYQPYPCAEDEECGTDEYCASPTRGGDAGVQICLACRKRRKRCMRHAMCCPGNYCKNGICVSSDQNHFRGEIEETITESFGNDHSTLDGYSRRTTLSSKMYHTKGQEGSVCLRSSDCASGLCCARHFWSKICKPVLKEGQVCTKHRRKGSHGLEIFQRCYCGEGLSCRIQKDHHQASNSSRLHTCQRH

[10] = system: Inhibin beta A chain (activin A); test: small molecules binding activin A – biochemical, small-molecule microarray, 635 nm fluorescence scan, primary screen (AID 1107); details: INHBA, higher = more signal;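 further: mouse activin A protein probed at 4.33 µg/mL on printed slides; score merges bound-protein fluorescence near 667 nm with spot signal-to-noise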
[11] = system: Human papillomavirus type 1a protein E7 (residues 44-93); test: small molecules binding HPV E7 44-93 – biochemical, small-molecule microarray, residues 44-93, 635 nm fluorescence, primary screen (AID 1108); details: fluorescence 635 nm, higher = more signal;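 further: E7 fragment applied at 1 µg/mL in TBST for 1 h at 4 C; score combines spot fluorescence with its signal to noise ratio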
[12] = hepatitis C replication reporter changes, two-sided – Huh7 cells, luciferase reporter, HCV replication inhibitor project, primary screen (AID 1109); details: Huh7 HCV replicon luciferase reporter, 48 h; higher = more signal;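 further: huh7 hepatoma cells harbouring a luciferase neomycin HCV replicon reporter; luciferase luminescence as measure of HCV replicon replication; test concentration not given here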
[13] = target: Left-right determination factor 2 (Homo sapiens) (UniProt O00292); test: small molecules binding LEFTY2 protein – biochemical, small-molecule microarray, 635 nm fluorescence scan, primary screen (AID 1110); details: higher = more signal
Chain of Left-right determination factor 2 (Homo sapiens) (O00292 whole entry, looked up): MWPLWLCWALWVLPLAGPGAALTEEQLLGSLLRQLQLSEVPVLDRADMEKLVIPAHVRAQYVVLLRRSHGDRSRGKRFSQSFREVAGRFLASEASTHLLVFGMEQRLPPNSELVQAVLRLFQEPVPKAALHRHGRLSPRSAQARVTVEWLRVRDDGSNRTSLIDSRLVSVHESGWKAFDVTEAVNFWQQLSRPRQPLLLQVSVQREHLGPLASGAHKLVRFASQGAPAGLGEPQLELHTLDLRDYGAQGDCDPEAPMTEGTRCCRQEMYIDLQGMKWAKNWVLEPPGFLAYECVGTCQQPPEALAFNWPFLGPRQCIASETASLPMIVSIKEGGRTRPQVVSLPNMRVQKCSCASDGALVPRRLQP

[14] = target: Calmodulin-1 (Homo sapiens) (UniProt P0DP23); test: small molecules binding calmodulin-1 with EGTA – biochemical, small-molecule microarray, Cy5-labelled CALM1, profiling panel (AID 1111); details: Cy5-CALM1 binding fluorescence, higher = more signal;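 further: labelled calmodulin applied in Tris saline Tween buffer holding calcium plus EGTA and DTT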
[15] = target: Calmodulin-1 (Homo sapiens) (UniProt P0DP23); test: small molecules binding Ca-loaded calmodulin-1 – biochemical, small-molecule microarray, Cy5-labelled CALM1, plus calcium, artefact control for SMM control-protein annotation, profiling panel (AID 1112); details: Cy5-CALM1 binding fluorescence, higher = more signal;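 further: score merges spot fluorescence with signal to noise from triplicate slides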
[16] = probe aWnt5a binding to arrayed compounds – biochemical, biotinylated probe, 635/667 nm fluorescence, primary screen (AID 1113); details: small-molecule microarray, higher = more signal;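 further: score merges 667 nm fluorescence intensity with signal-to-noise per printed feature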
[17] = probe aShh binding to arrayed compounds – biochemical, biotinylated probe, 635/667 nm fluorescence, primary screen (AID 1114); details: small-molecule microarray, higher = more signal;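 further: probe is biotin-labelled aShh protein from a stem cell growth factor screen; measures binding of labelled protein to compounds printed on the slide; score merges feature fluorescence at 667 nm with signal-to-noise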
[18] = probe aNog binding to arrayed compounds – biochemical, biotinylated probe, 635/667 nm fluorescence, primary screen (AID 1115); details: small-molecule microarray, higher = more signal;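 further: probe is biotinylated aNog protein used at 0.15 µg/mL for 1 h at 4 C; z-score combines 667 nm fluorescence of each spot with its signal to noise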
[19] = target: Torsin-1A-interacting protein 1 (Homo sapiens) (UniProt Q5JTV8); test: compound microarray binding of lysate hLAP1 – cell lysate, small-molecule microarray, COS7 lysate, 635/667 nm fluorescence, primary screen (AID 1116); details: 635 nm fluorescence, higher = more signal
Chain of Torsin-1A-interacting protein 1 (Homo sapiens) (Q5JTV8 whole entry, looked up): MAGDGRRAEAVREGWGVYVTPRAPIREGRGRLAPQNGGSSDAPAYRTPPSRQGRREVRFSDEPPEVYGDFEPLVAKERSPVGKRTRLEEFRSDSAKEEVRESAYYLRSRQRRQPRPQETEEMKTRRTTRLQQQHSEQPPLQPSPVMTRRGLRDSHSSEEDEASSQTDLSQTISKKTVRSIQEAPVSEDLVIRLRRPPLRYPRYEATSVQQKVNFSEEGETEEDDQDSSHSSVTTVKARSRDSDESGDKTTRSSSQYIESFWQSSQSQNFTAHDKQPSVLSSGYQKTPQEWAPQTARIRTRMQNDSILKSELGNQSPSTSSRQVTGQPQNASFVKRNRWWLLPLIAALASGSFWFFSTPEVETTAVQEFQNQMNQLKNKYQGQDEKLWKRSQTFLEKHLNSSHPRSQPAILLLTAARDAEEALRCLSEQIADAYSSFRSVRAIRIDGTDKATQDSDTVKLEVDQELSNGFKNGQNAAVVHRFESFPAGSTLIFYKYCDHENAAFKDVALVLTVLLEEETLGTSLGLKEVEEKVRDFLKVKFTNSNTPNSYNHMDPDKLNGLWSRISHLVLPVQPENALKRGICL

[20] = target: Alpha-bungarotoxin (Bungarus multicinctus) (UniProt P60615); test: compounds binding labelled alpha-BTX control protein – biochemical, small-molecule microarray, Alexa647 label, 635/667 nm fluorescence, artefact control for SMM control protein annotation, profiling panel (AID 1117); details: alpha-BTX-A647 binding fluorescence, higher = more signal
Chain of Alpha-bungarotoxin (Bungarus multicinctus) (P60615 whole entry, looked up): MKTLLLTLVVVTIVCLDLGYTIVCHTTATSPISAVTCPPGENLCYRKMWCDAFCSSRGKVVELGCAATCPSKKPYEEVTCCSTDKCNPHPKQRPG

O=C1c2ccccc2[C@](Cc2ccccc2I)(C(=O)O)[C@H](c2ccc(CO)cc2)N1Cc1ccccc1Cl
composite z-score [1]: 0.96
composite z-score [2]: 0.815
composite z-score [3]: 1.06
z-score [4]: 0.0252 (inactive)
composite z-score [5]: 0.235
composite z-score [6]: -0.0679
composite z-score [7]: -0.197
composite z-score [8]: 0.521
composite z-score [9]: 0.697
composite z-score [10]: 0.623
composite z-score [11]: 1.15
z-score [12]: -0.219
composite z-score [13]: -0.0287
composite z-score [14]: 1.56
composite z-score [15]: 0.586
composite z-score [16]: -0.163
composite z-score [17]: -0.189
composite z-score [18]: 0.195
composite z-score [19]: 0.957
composite z-score [20]: 2.29

CO[C@H]1O[C@H](CO)[C@@H](OC(=O)CCc2ccccc2)[C@@H]2OC(=O)[C@H](Cc3ccccc3)C/C=C/C[C@@H](Cc3ccccc3)C(=O)O[C@@H]12
composite z-score [1]: 0.489
composite z-score [2]: -0.332
composite z-score [3]: 0.268
z-score [4]: -0.87 (inactive)
composite z-score [5]: -0.135
composite z-score [6]: -1.24
composite z-score [7]: -0.938
composite z-score [8]: -0.861
composite z-score [9]: -0.844
composite z-score [10]: 1.17
composite z-score [11]: -0.673
z-score [12]: -1.31
composite z-score [13]: -0.0637
composite z-score [14]: -0.879
composite z-score [15]: -0.123
composite z-score [16]: -0.106
composite z-score [17]: -0.471
composite z-score [18]: 0.248
composite z-score [19]: 0.108
composite z-score [20]: -0.75

COc1ccc([Si](C)(C)[C@H]2[C@H](CC(=O)N3Cc4ccccc4C[C@H]3CO)O[C@@]3(C(=O)N(Cc4cccc(N5C(=O)COc6ccccc65)c4)c4ccccc43)[C@@H]2C)cc1
composite z-score [1]: 1.18
composite z-score [2]: -0.225
composite z-score [3]: -0.261
z-score [4]: -1.72 (inactive)
composite z-score [5]: 0.818
composite z-score [6]: 0.52
composite z-score [7]: 1.13
composite z-score [8]: 1.26
composite z-score [9]: 1.12
composite z-score [10]: 1.23
composite z-score [11]: 0.354
z-score [12]: -3.73
composite z-score [13]: 0.818
composite z-score [14]: 0.191
composite z-score [15]: -0.185
composite z-score [16]: 0.0094
composite z-score [17]: 0.0637
composite z-score [18]: -0.0118
composite z-score [19]: 0.7
composite z-score [20]: 1.87

CC(C)C[C@@H]1NC(=O)[C@H]2C[C@@H](C(=O)NCCCC[N+](C)(C)C)[C@@H](c3cccc(OCCO)c3)N2C1=O
composite z-score [1]: 0.812
composite z-score [2]: 0.0877
composite z-score [3]: -0.409
z-score [4]: -1.02 (inactive)
composite z-score [5]: 0.756
composite z-score [6]: -0.285
composite z-score [7]: 0.0727
composite z-score [8]: 0.965
composite z-score [9]: 1.23
composite z-score [10]: -0.125
composite z-score [11]: -1.55
z-score [12]: -1.48
composite z-score [13]: 0.673
composite z-score [14]: -0.144
composite z-score [15]: 0.75
composite z-score [16]: -0.148
composite z-score [17]: -0.0722
composite z-score [18]: 0.327
composite z-score [19]: 1.19
composite z-score [20]: -0.491

O=C1c2ccccc2C(=O)c2cc([C@H]3Oc4ccccc4S(=O)(=O)N4CCC[C@@H]34)ccc21
composite z-score [1]: -1.12
composite z-score [2]: -0.108
composite z-score [3]: 0.461
z-score [4]: -0.833 (inactive)
composite z-score [5]: -0.439
composite z-score [6]: -0.896
composite z-score [7]: -0.727
composite z-score [8]: -1.02
composite z-score [9]: 0.11
composite z-score [10]: 1.09
composite z-score [11]: -1.1
z-score [12]: -2
composite z-score [13]: -0.148
composite z-score [14]: -0.94
composite z-score [15]: 0.812
composite z-score [16]: -0.16
composite z-score [17]: -0.214
composite z-score [18]: 0.0431
composite z-score [19]: -0.749
composite z-score [20]: -0.744

CCOC(=O)C[C@H]1[C@H](OC(=O)c2ccc(C(=O)c3ccccc3)cc2)[C@@H](NC(=O)Cc2ccc(OC)cc2)c2cc(OCCCO)ccc2N1C(=O)Cc1ccc(OC)cc1
composite z-score [1]: 0.276
composite z-score [2]: 0.676
composite z-score [3]: 0.949
z-score [4]: -1.52 (inactive)
composite z-score [5]: 0.371
composite z-score [6]: 0.283
composite z-score [7]: -0.137
composite z-score [8]: 0.321
composite z-score [9]: -0.177
composite z-score [10]: 0.962
composite z-score [11]: 1.06
z-score [12]: -1.06
composite z-score [13]: 0.39
composite z-score [14]: 1.31
composite z-score [15]: 0.655
composite z-score [16]: -0.0643
composite z-score [17]: -0.156
composite z-score [18]: 1.1
composite z-score [19]: 0.743
composite z-score [20]: 0.978
